Measurements: the supplement of paper PMC3334620
Whole data set: some 33,000 sequences, median “E-score (-0.5 to 0.5)” near -0.012, cut for the highest 2% near 0.29. Only a selection was taken, and the highest values are over-represented in it overall.

biological target: T1, Ybr033w (UniProt P38073); experiment: PBM E-score (8-mer binding enrichment) (E-score (-0.5 to 0.5)); higher = stronger / more preferred TF binding; settings: protein concentration: 200 nM; construct: GST-full length
T1 sequence: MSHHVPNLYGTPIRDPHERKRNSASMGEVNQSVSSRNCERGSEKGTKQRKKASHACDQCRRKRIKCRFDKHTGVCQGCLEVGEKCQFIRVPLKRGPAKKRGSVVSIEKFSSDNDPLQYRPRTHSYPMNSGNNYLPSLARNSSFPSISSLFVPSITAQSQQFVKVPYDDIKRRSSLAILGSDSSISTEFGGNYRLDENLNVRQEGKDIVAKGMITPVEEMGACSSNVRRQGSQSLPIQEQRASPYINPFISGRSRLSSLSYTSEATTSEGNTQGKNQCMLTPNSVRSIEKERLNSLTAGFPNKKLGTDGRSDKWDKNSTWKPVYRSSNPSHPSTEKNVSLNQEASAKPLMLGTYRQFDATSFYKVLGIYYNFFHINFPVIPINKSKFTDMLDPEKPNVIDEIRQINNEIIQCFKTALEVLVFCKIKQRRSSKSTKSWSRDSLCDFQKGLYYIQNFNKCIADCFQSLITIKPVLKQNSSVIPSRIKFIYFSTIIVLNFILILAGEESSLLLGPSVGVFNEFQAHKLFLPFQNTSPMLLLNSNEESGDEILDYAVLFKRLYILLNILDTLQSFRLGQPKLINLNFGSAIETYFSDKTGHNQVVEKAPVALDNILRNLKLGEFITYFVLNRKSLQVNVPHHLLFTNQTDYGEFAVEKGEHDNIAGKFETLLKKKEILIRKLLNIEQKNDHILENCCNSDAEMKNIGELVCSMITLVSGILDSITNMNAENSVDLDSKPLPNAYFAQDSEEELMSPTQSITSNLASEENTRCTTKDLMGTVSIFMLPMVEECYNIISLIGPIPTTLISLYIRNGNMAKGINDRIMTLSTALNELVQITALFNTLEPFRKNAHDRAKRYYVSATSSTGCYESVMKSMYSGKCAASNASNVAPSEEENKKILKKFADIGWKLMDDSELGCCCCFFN
Description: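 Universal 'all 10-mer' protein binding microarrays (Agilent AMADID 015681) probed with GST-tagged S. cerevisiae TFs (full-length or DBD) made by in vitro transcription/translation (PURExpress), about 100-200 nM. Bound TF was detected with fluorescent anti-GST. Each ungapped 8-mer (which stands for itself and its reverse complement) is scored by the PBM enrichment score (E-score), a modified Wilcoxon-Mann-Whitney statistic from -0.5 to +0.5, computed with the Universal PBM Analysis Suite. Scale: above 0.35 generally sequence-specific binding.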

In order of rising “PBM E-score” value:
1. CCCCCCCC  -0.45
2. CCTGCCCG  -0.354
3. CCCCTATC  -0.337
4. CGGGGCAC  -0.319
5. CTGGTGCA  -0.31
6. GGGGGTAC  -0.254
7. CAAAGCTC  -0.212
8. AAGGCCTC  -0.21
9. AGGGGTAC  -0.205
10. CTGCACCC  -0.204
11. CGAGTGCC  -0.198
12. GGAGGGAC  -0.188
13. GTCTGAGA  -0.163
14. ACGCCCTG  -0.16
15. ACCGTGAC  -0.159
16. CATTCTGG  -0.15
17. CGATAAAC  -0.148
18. CAGGTAGA  -0.138
19. CAGTCTAG  -0.137
20. ATGTTCAG  -0.137
21. CGTCCACG  -0.133
22. CGTGACAC  -0.127
23. GGGGGAAA  -0.124
24. AACGGTGT  -0.113
25. ATGCCCGA  -0.106
26. ATAGCGGC  -0.106
27. CATCTGTA  -0.105
28. AAGATCCG  -0.0767
29. AGTAGCAC  -0.0755
30. CACTTGTC  -0.0719
31. CTCGCAAC  -0.052
32. GATTTCGA  -0.0493
33. GGATAAGA  -0.0485
34. GTGTTCCA  -0.0466
35. ACCTATGC  -0.0454
36. TCGACCGA  -0.0438
37. AGGAAATC  -0.0432
38. AAAATAGC  -0.0427
39. AACCCCGA  -0.0425
40. CGAGACCA  -0.0425
41. CTATCAGA  -0.0376
42. ACCCTTCA  -0.0354
43. GCTATTCC  -0.0267
44. CTCCGTTC  -0.0235
45. ATCCTGGC  -0.0209
46. AGAGACTA  -0.0151
47. AGTAGACT  -0.0063
48. AGGGAAAT  0.00233
49. CGGTTGGA  0.0125
50. ATATGCAT  0.02
51. ACCATCTA  0.0217
52. AGGGGAAA  0.0237
53. CTGTTCCA  0.0353
54. CTGAACTA  0.037
55. AATCCAGC  0.0372
56. AGAACAAC  0.0473
57. TACGACTA  0.0548
58. AGCTTATG  0.0568
59. CATTATCG  0.0618
60. ATGAACAC  0.0659
61. GGATAACA  0.0661
62. CGGAAATC  0.067
63. GTTTTATA  0.0686
64. TGGGGAAA  0.0688
65. CGGGAAAC  0.0713
66. AATTTCGA  0.0715
67. ATGAACTC  0.0731
68. CACTGATC  0.0744
69. CGAACAAC  0.077
70. AGTTATGA  0.0811
71. AACCTGGT  0.0823
72. ATTTATCG  0.0834
73. GCACTGTA  0.0862
74. TAAATAGA  0.0889
75. AGTGGACA  0.0894
76. GATCAAGA  0.0926
77. TAAGCTTA  0.102
78. CCGTCGAG  0.102
79. GTATCAGA  0.106
80. ATTAGAGA  0.115
81. ACCTTTAA  0.126
82. AGCAATGA  0.13
83. GGGAAATA  0.137
84. CAATAATG  0.137
85. CATTATCA  0.138
86. CAAACTGA  0.14
87. CGATAAAA  0.14
88. AGTATTCA  0.142
89. AGGAAATG  0.146
90. TATCCAGA  0.158
91. GTATAAAC  0.158
92. GAAATAAC  0.159
93. GGCATATA  0.16
94. ATAACAAT  0.165
95. CAATAGTA  0.168
96. CAATAATC  0.171
97. GATTTCAA  0.174
98. CGTTATTC  0.175
99. AAAGTACT  0.177
100. AGATAATG  0.181
101. GAATAGTA  0.183
102. TAATAAGA  0.184
103. ATTTTATG  0.186
104. AAAATAAC  0.189
105. ATAACAAG  0.191
106. CGAACAAA  0.191
107. AGAACATA  0.192
108. AACAAACA  0.193
109. ATGTTCCC  0.199
110. CGAACATA  0.2
111. CAAATAAA  0.2
112. ACATAATC  0.205
113. GAATAAAA  0.207
114. AAAATAAG  0.207
115. AGAACAAT  0.209
116. AGAACAAG  0.212
117. CGGGGAAA  0.212
118. AGATAAAC  0.216
119. TTAAGGAA  0.218
120. AGATAATA  0.219
121. CAATAAAA  0.225
122. TAATAACA  0.226
123. CTATTTGA  0.227
124. AAATAATG  0.227
125. CTTTTATC  0.232
126. AAAAAATT  0.237
127. CATTTCAA  0.242
128. ATATAAAA  0.242
129. ACATAATA  0.247
130. GAAATAAA  0.247
131. CCATAATA  0.264
132. AATTATCT  0.264
133. ACTTTATC  0.277
134. TGAACAAA  0.284
135. AGATAAAA  0.286
136. ATATCAGA  0.289
137. GTATAAAA  0.289
138. ATAACAAA  0.29
139. CAATAATA  0.292
140. AATCCAGA  0.295
141. AGGGAAAA  0.296
142. TAATAGTA  0.297
143. AGGAAATA  0.298
144. CGGGAAAA  0.298
145. TGATAAAA  0.299
146. TAAATAAA  0.301
147. ATGAACTA  0.303
148. AGATAATC  0.306
149. AATTATCG  0.308
150. ATTTTATA  0.309
151. GGAACATA  0.313
152. TGGGAAAA  0.316
153. AAAATAAA  0.319
154. AAAATAAT  0.319
155. AATTATCA  0.324
156. ATTTTATC  0.325
157. TAATAATA  0.33
158. AGAACAAA  0.33
159. AAAATAGA  0.332
160. ATGTTCCA  0.332
161. TATTTCAA  0.338
162. AAATAATC  0.341
163. AAATAATA  0.344
164. TATTTCGA  0.357
165. TAATAAAA  0.365
166. AAATAATT  0.388
167. GGATAAAA  0.397
168. CGGAAATA  0.433
169. GGAACAAA  0.45
170. GGAACAAC  0.454
171. GGATAAAC  0.456
172. ATGTTCCG  0.458
